Screens as filed in PubChem BioAssay.
KB-V1 cytotox: KB-V1 MDR subline cytotoxicity | KB-V1 MDR cells viability, CellTiter-Glo, 72 h | Potency, µM (highest dose often 46.1 µM), most hits filed as cytotoxic | hit rate 3.4% among 400,000 | AID 1347076; note: % is set by controls: 0 for no effect and ±100 for the full control effect; nearly all actives have a fitted effect of over 60% in size
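Potencies derive from concentration-effect curves fitted to normalized luminescence (CellTiter-Glo) of KB-V1 cells treated for 72 h at 37 degrees C in phenol-red-free DMEM containing 10% FBS.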
SW480 rerep: induces DNA re-replication in SW480 colon adenocarcinoma cells; Potency, µM (doses to about 46.1 µM), for the others: at the highest dose re-replication activation, usual class: activators; hit rate 1.8% among 340,000; SW480 DNA re-replication, Hoechst DNA content imaging, 48 h; note: % of control where 0% means no effect; nearly all actives have a fitted effect of over 55% in size
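Compounds, transferred as 23 nL by pin tool, were incubated with cells for 48 hr; DNA content per nucleus was then quantified by Hoechst staining and fluorescence plate imaging.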
MCF10A rerep: inducers of DNA re-replication in MCF 10A breast cells | MCF 10A DNA re-replication, Hoechst nuclear intensity, 48 h | Potency, µM (top dose mostly 46.1 µM), for inactives: at the top dose activity, positive = re-replication, hits mostly activators | hit rate 2.9% among 350,000 | AID 624296; note: % of control where 0% means no effect; nearly all actives have a fitted effect of over 50% in size
KB-3-1 tox: kills parental KB-3-1 adenocarcinoma cells; KB-3-1 viability, CellTiter-Glo ATP luminescence, 72 h; Potency, µM (highest dose often 46.1 µM), usual class: cytotoxic; hit rate 1.4% among 400,000; note: % is set by controls: 0 for no effect and ±100 for the full control effect; nearly all actives have a fitted effect of over 60% in size
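Here the drug-naive KB-3-1 line serves as comparator for MDR sub-line selectivity; cells received compound titrations, 72 h at 37 °C, then CellTiter-Glo readout.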
HT1080 IDH1KD tx: HT-1080 IDH1 knockdown cell toxicity (counter line); HT-1080 IDH1 knockdown viability, ATP luminescence, 48 h; Potency, µM (series often up to 46.1 µM), for inactives: at the highest dose activity, negative = toxicity, actives largely listed as cytotoxic; hit rate 2% among 360,000;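 note: 0% = DMSO wells and -100% = cell-free medium wells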
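CellTiter-Glo luminescence after 48 h compound exposure at 37 degrees C of IDH1-knockdown HT-1080 cells in 5% FBS RPMI. %Activity scaled between DMSO wells and cell-free media wells, with curves fitted and assigned curve classes.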
HT1080NT lethal: kills 2HG-producing HT-1080-NT fibrosarcoma cells; hit rate 1.6% among 360,000; HT-1080-NT fibrosarcoma viability, CellTiter-Glo ATP luminescence, 48 h; Potency, µM (highest dose often 46.1 µM), without a hit: at the top dose activity, negative = less viability, usual class: cytotoxic;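 note: NT is the 2HG producing partner of a matched IDH1 knockdown line; 0% = DMSO-treated cells and -100% = media-only wells without cells; nearly all actives have a fitted effect of over 55% in size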
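Toxicity toward the 2HG-producing NT line was scored as %Activity, normalised to DMSO and no-cell wells, from CellTiter-Glo luminescence after 48 hours' treatment.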
The depositor's hits bear a star; i = inactive; ? = inconclusive; · = not tested or not shown; ! = a repeat was not active; [ ] = remark or other dose. Only some compounds are listed: those with a hit (about 8% of all), similar ones and a draw of the others. Calls come from the whole dose curve; as a rule, active = well fitted curve in the direction sought with a large enough effect; inconclusive = small, poorly fitted or top-dose-only effect, or another doubt; inactive = no such curve, though single readings can be large; an effect the other way counts as inactive or inconclusive. Potency is the fitted concentration of half-maximal effect.

SMILES	KB-V1 cytotox	SW480 rerep	MCF10A rerep	KB-3-1 tox	HT1080 IDH1KD tx	HT1080NT lethal
CCOC(=O)N1CCC(n2c(SCC(=O)OCc3ccccc3)nc3ccsc3c2=O)CC1	i	-1%	1%	i	-24%	-4%
COCCNC(=O)c1ccc(CS(=O)(=O)c2ccc(C)cc2)o1	i	0%	-2%	i	0%	-1%
C[C@@H](CSc1ccc(Br)cc1)CN1CC[C@H](NC(=O)OCc2ccccc2)CCC1=O	15µM*!	5%	?	?	-28%	-19%
COC(=O)c1c(NC(=O)Cc2cccs2)sc(C(=O)N2CCCCC2)c1C	16µM*	-2%	9%	i	-29%	-2%
COc1cc(C2NC(=O)NC(C)=C2C(=O)OCc2ccc(C)cc2)cc(OC)c1OC (centres undefined)	i	?	1%	i	-20%	6%
CCCCOc1ccc(S(=O)(=O)n2nc(C)c(S(=O)(=O)N3CCCCCC3)c2C)cc1	i	·	·	i	·	·
COc1cc(OC)c(OC)cc1/C=C/C(=O)c1ccc(NS(=O)(=O)c2ccc(C)cc2)cc1	15µM*	?	5.8µM*	i	-20%	-21%
NC(=S)NNC(=O)[C@@H]1CCCC[C@@H]1C(=O)O	i	0.52µM*	-8%	i	-3%	13%
Oc1cc(Nc2cccnc2)cc2cccnc12	i	?	?	21µM*	·	·
Cc1[nH]nc(SCC(=O)N2CCCCCC2)c1[N+](=O)[O-]	i	13%	1%	i	-23%	-24%
COc1cc(C(=O)OCC(=O)Nc2sccc2C(N)=O)cc(OC)c1OC	?	14%	?	16µM*	7.3µM*	?
C/C=C/Cn1c(SCc2ccccc2)nc2c1c(=O)[nH]c(=O)n2C	2.9µM*	-2%	4%	i	-11%	-16%
COc1ccccc1CC(NC(C)=O)C(=O)NC1CCN(C(=O)c2ccc(C)cc2)CC1 (centres undefined)	i	-2%	3%	i	-6%	8%
COc1ccccc1C1CCN(C(=O)c2ccccc2)CC1	i	-6%	?	i	4%	4%
COc1ccc(/C=N/NC(=O)c2cccnc2)cc1CSc1nc2ccccc2s1	12µM*	21µM*	?	?	?	?
C=CCn1c(SCC(=O)Nc2cc(C)nn2-c2ccccc2)nnc1C1CCCCC1	5.8µM*	-2%	0%	i	9%	-2%
CSC(=NC(C)c1ccccc1)NS(=O)(=O)c1cccs1 (centres undefined)	23µM*	-45%	5%	?	-6%	-3%
CCOC(=O)c1c(C)[nH]c(C=O)c1Cc1cccc(Cl)c1	15µM*	10%	27%	18µM*	?	?
CC(NCc1cccs1)C(=O)NC1CCCCC1 (centres undefined)	i	?	-5%	i	12%	2%
COc1ccc(CCNC(=O)Cn2cnc3c(nnn3Cc3ccccc3F)c2=O)cc1OC	i	3%	-4%	i	0%	-5%
COc1ccc(-n2cc(CN(C)C(C)c3ccncn3)c(-c3cccc(F)c3)n2)cc1 (centres undefined)	?	7%	13µM*	i	-21%	-17%
Cc1ccc(Nc2c(-c3c[nH]c4ccccc34)nc3cc(C)ccn23)cc1	i	·	·	i	·	·
COc1ccc2c(c1)cc(CNc1ccc(OC)c(OC)c1)c(=O)n2CC(=O)Nc1ccc(F)cc1	i	·	·	i	·	·
Cc1ccccc1Cn1ccc(NC(=O)c2cc3nc(-c4ccco4)cc(C(F)(F)F)n3n2)n1	i	?	8.2µM*	i	4%	5%
C=CCn1c(-c2sccc2C)n[nH]c1=S	i	-2%	22%	i	19%	17%
SMILES	KB-V1 cytotox	SW480 rerep	MCF10A rerep	KB-3-1 tox	HT1080 IDH1KD tx	HT1080NT lethal
CCOc1ccc(S(=O)(=O)NCCC(=O)N2CCN(c3ncccn3)CC2)cc1	18µM*	-10%	-9%	i	-3%	3%
Cc1ccc(SC[C@H](Cc2ccccc2)N2CCN(C)CCC2=O)cc1	i	-8%[9.22 µM]	?	i	-6%	-9%
Clc1ccc2[nH]c3c(N4CCC5(CC4)OCCO5)ncnc3c2c1	16µM*	?	21µM*	15µM*	8.2µM*	16µM*
COC(=O)Cc1ccc(NC(=S)Nc2cccc(C)n2)cc1	21µM*	-8%	-7%	?	-17%	-13%
CCOc1cccc2sc(Nc3nc4ccc(NC(C)=O)cc4s3)nc12	?	4.1µM*	3.7µM*	12µM*	?	?
CC(C)C(=O)N1CCN(CCN2C(=O)c3cccc4cccc(c34)C2=O)CC1	i	4%	-1%	i	11%	4%
CCc1c(C)nc(SCC(=O)N2CCN(c3ccccc3)CC2)[nH]c1=O	i	2%	1%	i	1%	-3%
CCOC(=O)C1=NN(c2ccc([N+](=O)[O-])cc2)CC1C(=O)OC (centres undefined)	i	-3%	-2%	i	9%	6%
FC(F)(F)c1cccc(N2CCN(c3ccc4nnc(-c5ccccc5)n4n3)CC2)c1	16µM*	6%	?	i	-12%	-2%
Cc1cc(Nc2ncc(Cl)cc2Cl)n(-c2ccccc2C)n1	i	?	?	i	-24%	-13%
CC(=O)Nc1ccc(NC2=CC(=O)c3ccccc3C2=O)cc1	i	4%	-1%	i	?	?
COC(=O)C1C(O)=C(C=Nc2ccc3ccccc3c2)C(=O)CC1(C)C (centres undefined)	i	?	?	i	1%	-1%
CC(C)C/C=C1\CCc2c([nH]c3ccccc23)C1=O	i	5%	1%	i	18%	2%
Cc1cc(Oc2nc3ccccn3c(=O)c2/C=C(\C#N)C(=O)NC2CCS(=O)(=O)C2)ccc1Cl (centres undefined)	i	?	-23%	i	?	?
Cc1cc2nn(-c3ccc(Cl)cc3)nc2cc1N	i	23µM*	21µM*	i	2%	1%
O=c1c(N=Nc2ccccc2)c[nH]n1-c1ccccc1	i	·	·	i	11%	1%
